# The supplement of paper PMC4466140
# Target: SpBzz1-D2
# Experiment: SPOT peptide array binding signal intensity (averaged, normalized) (arbitrary units (background-subtracted, floor 0; scale differs between SH3 domains)); higher = stronger binding of the SH3 domain to the peptide
# Method in brief: (§1)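 Binding signal refers to normalized, background-subtracted spot intensity averaged over replicates, expressed in arbitrary units that differ between domains. GST-fused SH3 domains from four yeast species were incubated at 10 μg/ml overnight at 4°C on cellulose membranes of synthetic 15-mer peptides with cysteines replaced by serines. Bound protein was detected with anti-GST antibody, an HRP anti-mouse secondary and luminol, and quantified with Genespotter.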
row,Binder,SPOT peptide array binding signal intensity
1,KDKKTKPTPPPKPSH,≤ 0

# Target: SpCyk3
# Experiment: as above
# Method in brief: as §1
row,Binder,SPOT peptide array binding signal intensity
1,KDKKTKPTPPPKPSH,≤ 0

# Target: SpHof1
# Experiment: as above
# Method in brief: as §1
row,Binder,SPOT peptide array binding signal intensity
1,KDKKTKPTPPPKPSH,5.5

# Target: SpHof1-2
# Experiment: as above
# Method in brief: as §1
row,Binder,SPOT peptide array binding signal intensity
1,KDKKTKPTPPPKPSH,5.5

# Target: SpHof1-3
# Experiment: as above
# Method in brief: as §1
row,Binder,SPOT peptide array binding signal intensity
1,KDKKTKPTPPPKPSH,67.8

# Target: SpHse1
# Experiment: as above
# Method in brief: as §1
row,Binder,SPOT peptide array binding signal intensity
1,KDKKTKPTPPPKPSH,9.25

# Target: SpLsb1
# Experiment: as above
# Method in brief: as §1
row,Binder,SPOT peptide array binding signal intensity
1,KDKKTKPTPPPKPSH,70.5

# Target: SpLsb4
# Experiment: as above
# Method in brief: as §1
row,Binder,SPOT peptide array binding signal intensity
1,KDKKTKPTPPPKPSH,≤ 0

# Target: SpMyo1
# Experiment: as above
# Method in brief: as §1
row,Binder,SPOT peptide array binding signal intensity
1,KDKKTKPTPPPKPSH,2

# Target: SpNbp2
# Experiment: as above
# Method in brief: as §1
row,Binder,SPOT peptide array binding signal intensity
1,KDKKTKPTPPPKPSH,31

# Target: SpPex13
# Experiment: as above
# Method in brief: as §1
row,Binder,SPOT peptide array binding signal intensity
1,KDKKTKPTPPPKPSH,9

# Target: SpRvs167
# Experiment: as above
# Method in brief: as §1
row,Binder,SPOT peptide array binding signal intensity
1,KDKKTKPTPPPKPSH,2

# Target: SpSla1-D1-D2
# Experiment: as above
# Method in brief: as §1
row,Binder,SPOT peptide array binding signal intensity
1,KDKKTKPTPPPKPSH,1.5

# Target: SpSla1-D3
# Experiment: as above
# Method in brief: as §1
row,Binder,SPOT peptide array binding signal intensity
1,KDKKTKPTPPPKPSH,≤ 0

# Target: AgAbp1
# Experiment: as above
# Method in brief: as §1
row,Binder,SPOT peptide array binding signal intensity
1,ALRRRLPVTRSKINW,348

# Target: AgBbc1
# Experiment: as above
# Method in brief: as §1
row,Binder,SPOT peptide array binding signal intensity
1,ALRRRLPVTRSKINW,122

# Target: AgBem1-D1
# Experiment: as above
# Method in brief: as §1
row,Binder,SPOT peptide array binding signal intensity
1,ALRRRLPVTRSKINW,140

# Target: AgBzz1-D1
# Experiment: as above
# Method in brief: as §1
row,Binder,SPOT peptide array binding signal intensity
1,ALRRRLPVTRSKINW,43

# Target: AgBzz1-D2
# Experiment: as above
# Method in brief: as §1
row,Binder,SPOT peptide array binding signal intensity
1,ALRRRLPVTRSKINW,60

# Target: AgCyk3
# Experiment: as above
# Method in brief: as §1
row,Binder,SPOT peptide array binding signal intensity
1,ALRRRLPVTRSKINW,9.5

# Target: AgFus1
# Experiment: as above
# Method in brief: as §1
row,Binder,SPOT peptide array binding signal intensity
1,ALRRRLPVTRSKINW,583

# Target: AgHof1
# Experiment: as above
# Method in brief: as §1
row,Binder,SPOT peptide array binding signal intensity
1,ALRRRLPVTRSKINW,71.8

# Target: AgHse1
# Experiment: as above
# Method in brief: as §1
row,Binder,SPOT peptide array binding signal intensity
1,ALRRRLPVTRSKINW,1170

# Target: AgLsb1
# Experiment: as above
# Method in brief: as §1
row,Binder,SPOT peptide array binding signal intensity
1,ALRRRLPVTRSKINW,9.75

# Target: AgLsb4
# Experiment: as above
# Method in brief: as §1
row,Binder,SPOT peptide array binding signal intensity
1,ALRRRLPVTRSKINW,189

# Target: AgMyo5
# Experiment: as above
# Method in brief: as §1
row,Binder,SPOT peptide array binding signal intensity
1,ALRRRLPVTRSKINW,≤ 0

# Target: AgNbp2
# Experiment: as above
# Method in brief: as §1
row,Binder,SPOT peptide array binding signal intensity
1,ALRRRLPVTRSKINW,346

# Target: AgRvs167
# Experiment: as above
# Method in brief: as §1
row,Binder,SPOT peptide array binding signal intensity
1,ALRRRLPVTRSKINW,19.5

# Target: AgSho1
# Experiment: as above
# Method in brief: as §1
row,Binder,SPOT peptide array binding signal intensity
1,ALRRRLPVTRSKINW,79

# Target: AgSla1-D1-D2
# Experiment: as above
# Method in brief: as §1
row,Binder,SPOT peptide array binding signal intensity
1,ALRRRLPVTRSKINW,840

# Target: AgSla1-D3
# Experiment: as above
# Method in brief: as §1
row,Binder,SPOT peptide array binding signal intensity
1,ALRRRLPVTRSKINW,5.5

# Target: CaAbp1-D1
# Experiment: as above
# Method in brief: as §1
row,Binder,SPOT peptide array binding signal intensity
1,ALRRRLPVTRSKINW,1340

# Target: CaAbp1-D2
# Experiment: as above
# Method in brief: as §1
row,Binder,SPOT peptide array binding signal intensity
1,ALRRRLPVTRSKINW,526

# Target: CaBbc1
# Experiment: as above
# Method in brief: as §1
row,Binder,SPOT peptide array binding signal intensity
1,ALRRRLPVTRSKINW,302

# Target: CaBem1-D1
# Experiment: as above
# Method in brief: as §1
row,Binder,SPOT peptide array binding signal intensity
1,ALRRRLPVTRSKINW,35

# Target: CaBzz1-D1
# Experiment: as above
# Method in brief: as §1
row,Binder,SPOT peptide array binding signal intensity
1,ALRRRLPVTRSKINW,104

# Target: CaBzz1-D2
# Experiment: as above
# Method in brief: as §1
row,Binder,SPOT peptide array binding signal intensity
1,ALRRRLPVTRSKINW,151

# Target: CaCyk3
# Experiment: as above
# Method in brief: as §1
row,Binder,SPOT peptide array binding signal intensity
1,ALRRRLPVTRSKINW,53.5

# Target: CaFus1
# Experiment: as above
# Method in brief: as §1
row,Binder,SPOT peptide array binding signal intensity
1,ALRRRLPVTRSKINW,1200

# Target: CaHof1
# Experiment: as above
# Method in brief: as §1
row,Binder,SPOT peptide array binding signal intensity
1,ALRRRLPVTRSKINW,1

# Target: CaHse1
# Experiment: as above
# Method in brief: as §1
row,Binder,SPOT peptide array binding signal intensity
1,ALRRRLPVTRSKINW,60

# Target: CaLsb1
# Experiment: as above
# Method in brief: as §1
row,Binder,SPOT peptide array binding signal intensity
1,ALRRRLPVTRSKINW,1.5

# Target: CaLsb4
# Experiment: as above
# Method in brief: as §1
row,Binder,SPOT peptide array binding signal intensity
1,ALRRRLPVTRSKINW,195

# Target: CaMyo5
# Experiment: as above
# Method in brief: as §1
row,Binder,SPOT peptide array binding signal intensity
1,ALRRRLPVTRSKINW,5.5
